Source: PubChem BioAssay
Only some compounds are listed: those with a hit (about 1.7% of all), similar ones and a draw of the others.
ARNT TACC3 PPI – disruptors of ARNT/TACC3 protein interaction, primary screen, biochemical, AlphaScreen, single concentration; Transforming acidic coiled-coil-containing protein 3 (Homo sapiens), Q9Y6A5; AlphaScreen His-ARNT PAS-B/GST-TACC3 binding, luminescence; TACC3 fragment carries E629A point mutation; inhibition, % at 9.99 µM; 390,000 tested, 0.66% active; AID 623870, 2012;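 active = mean inhibition of replicates at least 50% and at least half of replicates each reaching 50%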;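 note: 0% = complete ARNT plus TACC3 wells and 100% = ARNT alone without TACC3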
aDG glyco up – activators of alpha-DG glycosylation, primary screen, uHTS, Pro5-aDG cells, AlphaScreen. 360,000 tested, 0.22% active. activation, % at 10 µM. alpha-DG glycosylation AlphaScreen (IIH6); 0% Pro5, 100% B10-LARGE cell signal;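 active = activation of at least 8% versus controls, or a plate z-score of at least 8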;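 note: Pro5 are CHO cells carrying HIG-tagged alpha-DG that lacks glycosylation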
Vif inh – HIV Vif self-association inhibitors, primary screen, imaging, HEK293T, single point; inhibition, % at 7.49 µM; HEK293T cells, Vif self-association by quenched fluorescence, 24 h; 340,000 tested, 0.35% active; AID 602346, 2012; in the data active = inhibition above about 50%, passing the limit was not always enough
Cardio protect – cardioprotection against H2O2-induced cell death, primary screen, uHTS, H9c2 cells, ATPLite luminescence; H9c2 cardiomyocytes, H2O2 injury protection, 2 h; protection from H2O2 cell death, % at 20 µM; 360,000 tested, 0.63% active; AID 588492, 2011;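 active = compounds giving at least 50% protection of heart cells from peroxide-induced death in the single-dose screen, raw or plate-pattern-corrected value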;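 note: 0% = DMSO wells with peroxide and 100% = DMSO wells without peroxide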
N-glyco inh – increase of ERlucT glycosylation luciferase signal, primary screen, N-linked glycosylation inhibitor project, D54 ERlucT cells, luminescence, set 2. AID 588692, 2011. reporter increase, % at 12.5 µM. D54 ERlucT glycosylation luciferase reporter, 24 h; percent of 100 nM tunicamycin response. 360,000 tested, 0.23% active;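 active = mean luciferase reporter signal, scaled so untreated is 0 and the glycosylation-blocking control 100, at or above a set limit in every replicate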;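 note: luciferase carries N-glycosylation sites so blocking glycosylation raises the light; 0% = median of neutral control wells and 100% = median of 100 nM tunicamycin wells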
* = called active by the depositor; . = no result shown.

SMILES	ARNT TACC3 PPI	aDG glyco up	Vif inh	Cardio protect	N-glyco inh
COc1ccc(C(=O)CSc2nn3c(=O)c(C(C)(C)C)nnc3s2)cc1	-3.7	-0.5	-3.3	-2.3	33.9*
CCc1nn2c(NCCCO)cc(C)nc2c1-c1ccc(F)cc1	0.4	0.2	-14.7	0.2	28.4*
CCCn1c(=O)[nH]c(=O)c2c1nc(-c1cc([N+](=O)[O-])ccc1Cl)n2CCOC	4.9	0.1	65.5*	1.2	0.4
Cc1nn2c(-c3cccc(NC(=O)c4ccco4)c3)nnc2c2ccccc12	38.2	-0.5	5.2	80.2*	0.3
O=C(Nc1cccc(F)c1)N1C[C@@H]2[C@H](c3ccccc31)[C@H](CO)N2C(=O)c1ccccn1	-17.0	.	.	.	.
C[C@H](CO)N1C[C@H](C)[C@@H](CN(C)S(=O)(=O)c2cccs2)Oc2ccc(NC(=O)Nc3ccccc3)cc2C1=O	-2.4	-0.1	.	67.5*	1.8
COc1ccc2c(c1)[C@@H]1[C@H](CO2)[C@H](c2ccccc2)[C@]2(C)C(=O)Nc3ccc(C)cc3C(=O)N12	-3.5	0.3	-5.0	10.7	34.0*
CCOC(=O)C1CCN(c2c(N3CCN(Cc4ccccc4)CC3)c(=O)c2=O)CC1	-2.4	-0.2	9.1	-1.8	28.2*
O=C(C[C@H]1C[C@H]2c3cc(NC(=O)Cc4ccncc4)ccc3O[C@H]2[C@H](CO)O1)NCc1ccccc1	0.9	.	.	.	.
Cc1ccc(S(=O)(=O)N[C@H]2CC[C@H](CC(=O)O)O[C@@H]2CO)cc1	-0.6	.	.	.	.
CCCN1CCN(C(c2cc3cc(OCC)ccc3[nH]c2=O)c2nnnn2C2CCCCC2)CC1 (configuration not stated)	0.2	-0.3	0.7	3.1	-5.5
COc1ccc(NC(=O)Nc2ccc3c(c2)C(=O)N([C@@H](C)CO)C[C@@H](C)[C@@H](CN(C)Cc2ccc(C(=O)Nc4ccccc4N)cc2)O3)cc1	4.5	.	.	.	.
CC(=O)c1cnc(-c2ccccn2)s1	16.3	0.3	-1.6	-3.2	-1.2
Oc1ccc(-c2nc(-c3ccc(O)c(O)c3)cs2)cc1	18.8	0.3	64.4*	53.0*	11.8
CCOC(=O)c1c2c3c(cccc3[nH]c1=O)C(=O)c1ccccc1-2	0.8	-0.2	-8.6	15.7	3.3
COc1ccc(C(=O)c2ccc(Cl)c([N+](=O)[O-])c2)cc1	-6.3	0.4	69.2*	-5.9	0.8
CCOC(=O)c1c(C)oc2c1cc(O)c1ccccc12	5.1	0.1	-3.9	-1.9	-0.2
Cc1ccccc1NC(=O)CSc1nn2c(=O)c(C)nnc2s1	51.2*	-0.2	-4.1	2.2	3.6
COc1ccc(C(C(=O)NCC2CCCO2)N(Cc2cccs2)C(=O)c2snc(C(N)=O)c2N)cc1OC (configuration not stated)	-5.4	-0.2	-6.3	30.3	-0.5
Cc1ccc(NC2=CC(=O)C(=O)c3ccccc32)c(C)c1	16.1	6.5*	-5.2	-28.2	-20.1
COc1ccc(CN(C)C[C@H]2Oc3ccc(NC(=O)Cc4ccccc4)cc3CC(=O)N([C@@H](C)CO)C[C@H]2C)cc1	0.5	.	.	.	.
O=C(CSc1nc2ccccc2c(=O)[nH]1)N1CCOCC1	0.0	-0.1	-2.0	67.4*	-3.2
CN1C(=O)c2cc(NC(=O)C3CCCC3)ccc2OC[C@H]2O[C@H](CC(=O)NCC3CC3)CC[C@@H]21	-8.2	.	.	.	.
O=C(Nc1ccc2c(c1)[C@H]1C[C@@H](CC(=O)N3CCCCC3)O[C@H](CO)[C@H]1O2)c1ccc2c(c1)OCO2	2.1	.	.	.	.
C[C@H](CO)N1C[C@H](C)[C@@H](CN(C)C)Oc2ccc(NC(=O)Cc3ccccc3)cc2C1=O	-7.4	.	.	.	.
SMILES	ARNT TACC3 PPI	aDG glyco up	Vif inh	Cardio protect	N-glyco inh
CCCCCCC(=O)N(O)C1CC(=O)N(c2ccc(Cl)cc2)C1=O (configuration not stated)	.	-0.2	-0.8	-19.8	60.5*
C/C=C/c1ccc2c(c1)O[C@H](CN(C)C(=O)c1ccncc1)[C@H](C)CN([C@@H](C)CO)S2(=O)=O	-2.9	.	.	.	.
C[C@@H]1CN([C@@H](C)CO)C(=O)c2cc(NC(=O)CCCN(C)C)ccc2O[C@@H](C)CCCCO[C@@H]1CN(C)CC1CCCCC1	-5.0	.	.	.	.
COc1ccc(Cl)cc1C(=O)NNC(=O)c1nn(C)c(=O)c2ccccc12	1.7	0.4	-1.0	30.5	6.4
CSc1ncccc1C(=O)N1CCN(S(=O)(=O)c2cc(C)ccc2C)CC1	-1.2	0.2	1.4	5.9	0.2
COc1ccc(NC(=O)COC(=O)Cc2c[nH]c3ccccc23)cc1Cl	-3.1	0.2	54.8*	-4.3	2.5
C[C@H](CO)N1C[C@H](C)[C@@H](CN(C)S(=O)(=O)c2ccccc2)Oc2ccc(NC(=O)Nc3ccccc3)cc2C1=O	-1.6	0.0	7.1	75.6*	-0.6
O=c1[nH][nH]c2c(N=Cc3ccccc3O)ccc(F)c12	69.0*	0.1	-5.6	5.2	2.4
CNC(=O)c1[nH]cnc1C(=O)Nc1cccc(Cl)c1	0.4	-0.1	15.0	34.4	11.5
CC(=O)Oc1cc(C(=O)OCC(=O)NC23CC4CC(CC(C4)C2)C3)cc(OC(C)=O)c1OC(C)=O	-3.0	-0.3	67.2*	83.8*	-4.7
COc1ccc(N/C=C(\C=C\C#N)S(=O)(=O)c2ccccc2)cc1	-4.6	0.1	86.7*	5.8	3.5
CC(O)CN(C)CC/C=C1/c2ccccc2CSc2ccccc21 (configuration not stated)	-6.4	0.6	86.2*	5.2	-4.1
C[C@H]1CN([C@@H](C)CO)C(=O)c2cccc(NS(=O)(=O)c3ccc(Cl)cc3)c2O[C@@H]1CN(C)C(=O)Nc1cccc2ccccc12	3.6	.	.	.	.
CO[C@H]1CN(C)C(=O)c2ccc(NC(=O)C3CCOCC3)cc2OC[C@@H](C)N(Cc2nccs2)C[C@H]1C	-4.3	.	.	.	.
COc1cccc(CNC(=O)C[C@H]2C=C[C@H](NS(=O)(=O)c3ccccc3OC)[C@@H](CO)O2)c1	-2.9	.	.	.	.
Cc1cc(/C([O-])=C(/C(=S)Nc2ccc(F)cc2)[n+]2ccccc2)c(C)n1-c1ccc(F)cc1	47.5*	0.1	-3.8	-3.2	-3.7
COc1ccc(CN(C)C[C@@H]2Oc3ccc(NC(=O)Cc4cn(C)c5ccccc45)cc3CC(=O)N([C@@H](C)CO)C[C@@H]2C)cc1	1.3	.	.	.	.
C[C@@H]1CCCCO[C@@H](CN(C)S(=O)(=O)c2cccs2)[C@H](C)CN([C@H](C)CO)C(=O)c2cc(NS(C)(=O)=O)ccc2O1	17.5	.	.	.	.
Cc1nn(-c2ccccc2)c(N2CCCC2)c1/C=N/NC(=O)c1cc(-c2ccccn2)nc2ccccc12	-5.9	-0.4	5.5	56.6*	-0.9
Clc1nc(-c2ccccn2)nc2scc(-c3ccccc3)c12	60.0*	1.2	-10.3	-7.7	-13.7
c1ccc2sc(Sc3ncnc4sccc34)nc2c1	2.8	0.6	-5.9	-7.4	21.7
CC(C)NC(=O)N(C)C[C@H]1Oc2ccc(NC(=O)Nc3ccccc3)cc2CC(=O)N([C@@H](C)CO)C[C@@H]1C	-2.8	.	.	.	.
